Experimental findings from PubChem BioAssay (Tox21) are described below.

Values joined by “and” are separate entries in the source; they are usually repeats but may differ in a detail not shown here. Identical values can stand only once. Inconclusive results are not listed. A call without a number means that no potency is given here. A structure can be active in one record and inactive in another. Active and inactive are the calls of the source. Calls come from the whole dose curve; as a rule, active = well fitted cell-killing curve with a large enough effect in the repeat runs; inconclusive = weak or mixed curves; inactive = no such curve, though single readings can be large or run the other way.
Potency is the fitted concentration of half-maximal effect.

This experiment is described as follows: qHTS assay for identifying genotoxic compounds that show differential cytotoxicity against isogenic chicken DT40 cell lines with known DNA damage response pathways - Rad54/Ku70 mutant cell line (AID 743015). Note: nearly all actives have a fitted effect of over 60% in size. The following applies: DT40 Rad54/Ku70 mutant viability, CellTiter-Glo, 40 h; series mostly up to 66.8 µM; activity change, negative = cytotoxicity: at the top concentration. The text has this:
National Center for Advancing Translational Sciences [NCATS]
NIH Chemical Genomics Center [NCGC]
U.S. Environmental Protection Agency [EPA]
National Institutes of Environmental Health Sciences [NIEHS]
National Toxicology Program [NTP]
U.S. Food and Drug Administration [FDA]
DNA repair pathways play a critical role in cellular homeostasis by repairing DNA damage induced by endogenous processes and xenobiotics. Isogenic chicken DT40 cell lines deficient in different DNA repair pathways can be used to identify genotoxic compounds and aid in characterizing the nature of the DNA damage induced. Two DNA repair-deficient cell lines with disrupted genes, Rad54/Ku70 or Rev3, were used to screen the Tox21 10K compound library. Possible genotoxicity was based on the presence of a significant increase in cytotoxicity in one or more of the DNA repair-deficient cell lines compared to that observed in the parental DNA repair-proficient cell line. CellTiter Glo viability assay (Promega, Madison, WI) was used to measure cell viability in these cells after compound treatment. This assay includes the data from the Rad54/Ku70 mutant cell line.
Tox21 Assay Protocol Summary:
300 DT40 mutant cells in 5 uL/well were dispensed into white, solid-bottom 1536-well plates using a Multidrop Combi (ThermoFisher Scientific, Waltham, MA) dispenser. After the assay plates were incubated at 37 C/5% CO2 for approximately 0.5 hour, 23 nL of compounds dissolved in DMSO, positive controls or DMSO only was transferred into the assay plate by a pintool work station (Kalypsys, San Diego, CA). The assay plates were incubated at 37 C/5% CO2 for 40 hours. After 5 uL per well of CellTiter-Glo reagent was added into each well of the assay plates, the plates were incubated for 30 min at room temperature and the luminescence intensity of the plates was measured using a ViewLux (PerkinElmer, Shelton, CT) plate reader.
For the compound `C=CCO`, the Potency entry was “inactive”.
Consider `NCCc1ccc(O)cc1`, for which the Potency entry is “inactive”.
Still for that read-out and setting: the same measure for `CC(C)C1(C)N=C(c2nc3ccccc3cc2C(=O)O)NC1=O` (stereo not given): “inactive”; for `Nc1ccccc1C(=O)O`: “inactive”.
Take `CCOP(OCC)OCC`: the “activity change, negative = cytotoxicity” value is -0.642% (inactive).
As to `Oc1ccccc1Cl`, the Potency result was “inactive”.
Same read-out and setting: the same measure for `CCCN(CCC)c1c([N+](=O)[O-])cc(C(F)(F)F)cc1[N+](=O)[O-]`: “inactive”; for `CCOC(=O)c1ccccc1C(=O)OCC`: “inactive”; for `CN(C)[C@@H]1C(=O)C(C(N)=O)=C(O)[C@@]2(O)C(=O)C3=C(O)c4c(O)cccc4[C@@](C)(O)[C@H]3C[C@@H]12`: “inactive”.
Still for that read-out and setting: the same measure for `[N-]=[N+]=[N-]`: “inactive”.
Same read-out and setting: the same measure for `Cc1ccccc1O`: “inactive”; for `CON(C)C(=O)Nc1ccc(Cl)c(Cl)c1`: “inactive and 54.5 µM (active)”.
As to `O=S(=O)(c1ccc(Cl)cc1)c1cc(Cl)c(Cl)cc1Cl`, the Potency result is “inactive and 54.5 µM (active)”.
`CCOP(=S)(OCC)SCCSCC`: the “activity change, negative = cytotoxicity” value is 1.01% [at 95.1 µM] (inactive).
On to `CCC12COCN1COC2`, for which the Potency entry was “inactive”.
As for `Nc1c(Cl)c(Cl)nc(C(=O)O)c1Cl`, the Potency result is “inactive”.
In the case of `Nc1ccc(Cc2ccc(N)cc2)cc1`, the Potency result is “inactive”.
On the same count and under the same terms, the same measure for `CCCC1COC(Cn2cncn2)(c2ccc(Cl)cc2Cl)O1` (stereo not given): 55.5 µM (active) and 17.2 µM (active); for `Cc1ccc(N)cc1N`: 17.2 µM (active).
Take `Cc1cc(Cl)ccc1O`: the “activity change, negative = cytotoxicity” value was 8.16% (inactive).
For `CC(C)OC(=O)Nc1ccccc1`, the Potency entry was “inactive”.
Still for that read-out and setting: the same measure for `c1ccc(OP(Oc2ccccc2)Oc2ccccc2)cc1`: “inactive”; for `CCCCN(CC)C(=O)SCCC`: “inactive”.
`C1CN2CCN1CC2`: the Potency result is “inactive”.
In the case of `ClCc1cccnc1`, the Potency result was “inactive”.
On the same count and under the same terms, the same measure for `CCCCCCCCCl`: “inactive”; for `CC(C)N1C(=O)c2ccccc2NS1(=O)=O`: “inactive”.
In the case of `C#CC(C)(C)NC(=O)c1cc(Cl)cc(Cl)c1`, the “activity change, negative = cytotoxicity” value is -13.9% [at 95.1 µM] (inactive).
In the case of `c1cc2c3c(cccc3c1)CC2`, the Potency entry is “inactive and 61.1 µM (active)”.
Same read-out and setting: the same measure for `ClCCBr`: “inactive”.
The same measure, in the same setting: the same measure for `Clc1ccc(Cl)cc1`: “inactive”; for `O=C(O)c1ccccn1`: “inactive”; for `CC(=O)C=C(C)C`: “inactive”.
The same measure, in the same setting: the same measure for `Nc1ccc(Br)cc1`: “inactive”; for `CC(C)(C)C(O)(CCc1ccc(Cl)cc1)Cn1cncn1` (stereo not given): 69.4 µM (active) and 61.1 µM (active).
Take `Cn1cc(-c2ccccc2)c(=O)c(-c2cccc(C(F)(F)F)c2)c1`: the Potency was 61.1 µM (active).
The same measure, in the same setting: the same measure for `O=C(NC(=O)c1c(F)cccc1F)Nc1cc(Cl)c(OC(F)(F)C(F)C(F)(F)F)cc1Cl` (stereo not given): 5.96 µM (active) and 21.7 µM (active).
Take `C=C(C)CCl`: the Potency result is “inactive”.
For `CCN(CC)CCO`, the Potency entry is “inactive”.
The same measure, in the same setting: the same measure for `CCC(C)(CC)c1cc(NC(=O)c2c(OC)cccc2OC)on1`: 46.7 µM (active).
